About 13,000 (27%) of roughly 48,000 compounds showed an effect of 50% or more. The list shows a part of the results.
test system: Wolbachia pipientis; assay: Anti-Wolbachia Cell-Based Screen; assay type: functional; design: scale not given: in the data most compounds retested in dose-response had high values; conditions: 5 µM

Structure (SMILES) | Percent Effect [%]
CCn1ncnc1CN1CCC(CNC(=O)c2ccccc2C#N)C1 (configuration not stated) | 115.7
CCCn1nccc1C(=O)N1CCCN(CCCc2ccccc2)CC1 | -7.679
COCCC1(CO)CCCN(CCCc2ccccc2)C1 (configuration not stated) | -2.01
CN1C(=O)[C@H]2CC[C@@H]1CN(C(=O)Nc1ccccc1C(F)(F)F)C2 | -23.74
Cc1nc(N2CCOCC2)nc2c1CCN(Cc1cccnc1)CC2.O=C(O)C(F)(F)F | -14.62
Cn1cc(S(=O)(=O)NCC(C)(O)c2ccsc2)cn1 (configuration not stated) | 76.2
COc1cccc(CN(C)Cc2cc(C#N)ccc2F)c1OC | -16.49
Cc1cccc(CN2CCc3ncnc(N4CCN(C)CC4)c3CC2)n1.O=C(O)C(F)(F)F.O=C(O)C(F)(F)F | 101.7
Cc1ccc(NC(=O)[C@@H]2C[C@H](C(=O)O)CN(Cc3sccc3C)C2)cn1 | 101.2
Cc1ccc(N2CC[C@H]3CN(C(=O)c4ccn(C)n4)C[C@H]3C2)nn1.O=C(O)C(F)(F)F | -19.75
CC(=O)N1CCCC1c1cc(N2CCN(CC(C)(C)C)CC2)cc(C)n1 (configuration not stated) | 123.3
O=C(NCCNc1cncc(Br)c1)c1ccc(O)cc1 | -0.2825
COCCN(Cc1nccs1)c1nc2c(s1)c(C)nn2C | -7.769
Cn1nnnc1SCCNC(=O)C1CCN(C(=O)C2CCCC2)CC1 | 4.852
CCc1noc(CN2CCN(C(=O)N(C)C)CC2)n1 | -9.661
O=C(CNC(=O)N1CCc2c([nH]c3ccc(Cl)cc23)C1)N1CCOCC1 | 10.93
O=C(NCC1CC1)c1cnc(-c2ccccc2)nc1 | -4.836
O=C(c1n[nH]c(=O)c2ccccc12)N1CCCC1Cn1cccn1 (configuration not stated) | 110.2
CCC1=N[C@@]2(CC[C@@H]3CN(C(=O)NCc4ccccc4)C[C@@H]32)C(=O)N1C | -13.65
Cc1noc(C)c1CN(C)C(=O)COc1cccc(C#N)c1 | -12.54
Cc1ccc(NC(=O)CN2CCOCC2)c(F)c1 | 133.3
CN1CCc2c1nc1c(c2N)CCC1 | 94.13
CC(=O)N1CCC2(CC1)CN(C(C)C)c1ccc(F)cc12 | 93.83

Structure (SMILES) | Percent Effect [%]
CN1N=C(C(=O)N2CCCC(CCc3ccccc3)C2)CCC1=O (configuration not stated) | -44.22
CC(C)(C)c1ccc(S(=O)(=O)CCNC(=O)c2cnccn2)cc1 | -1.994
Cn1c(=O)ccn(CC(=O)Nc2cccnc2)c1=O | 18.35
COCc1nnc(C(=O)N(C)Cc2ccc(OC)cc2)o1 | -21.92
Cc1c(C(N)=O)sc2nc(C(F)(F)F)ccc12 | -3.926
O=C(NCc1nnc2ccccn12)N1CCOC(c2ccsc2)C1 (configuration not stated) | -11.65
CC(Cn1cccn1)NC(=O)Nc1ccc(N2CCCC2)nc1 (configuration not stated) | -16.81
CC1(c2ncc(CN3CCN(c4ncccn4)CC3)cn2)CCCCO1 (configuration not stated) | 136.6
O=C(CSc1nnc[nH]1)NCc1sccc1Br | -6.223
Cc1ncsc1CN1C[C@@H]2CCCO[C@@H]2[C@H](N(C)C(C)C)C1.O=C(O)C(F)(F)F.O=C(O)C(F)(F)F | -15.14
Cc1ncnc2c1CCN(C(=O)c1cnccn1)CC2 | 1.422
Cc1ccc2[nH]c(CN3CC[C@@H](N4CCN(C)CC4)[C@H](O)C3)c(C)c2c1 | 130.9
CCOc1ccc(Cl)c(C(=O)N2CCN(c3cnccn3)CC2)n1 | 0.9998
Cc1csc(C(=O)N2CCC(O)(CN3CCc4ccccc4C3)C2)c1 (configuration not stated) | 114.3
CCc1nc2n(n1)CCCC2NC(=O)Nc1ccc(SC)c(F)c1 (configuration not stated) | -17.88
O=C(O)C(F)(F)F.O=C(O)C(F)(F)F.O=S1(=O)CCN(Cc2cccnc2)[C@H]2CCN(c3ncccn3)CC[C@H]21 | 0.02856
O=C(C1SCCc2sccc21)N1CCN(CCO)CC1 (configuration not stated) | 1.361
CCOCC(O)CN1CCN(C(=O)c2ccnc(N(C)C)c2)CC1 (configuration not stated) | -11.71
Cc1csc(CNC(=O)CCCc2cccs2)n1 | 21.24
Cl.Cl.FC(F)(F)c1cccc(-c2c[nH]c(C3CCCN3)n2)c1 (configuration not stated) | -28.55
Cc1nc(N(C)C)nc2c1COCC21CCN(C(=O)NCC(C)C)C1 (configuration not stated) | 114.7
CCc1c(C)nn(C)c1NC(=O)N1CCCOC(Cn2cccn2)C1 (configuration not stated) | -2.471
COc1cc2nc(NCc3scnc3C)nc(N)c2cc1OC | 7.61

Structure (SMILES) | Percent Effect [%]
CN1C[C@H](O)[C@]2(CCN(Cc3ccc(OC(F)(F)F)cc3)C2)S1(=O)=O | 118.4
Cc1cccc(-n2c(C)cc(C(=O)N3CCn4c(C)nnc4C3)c2C)c1 | 1.537
CN1CCOC(C(=O)Nc2ccc3c(c2)nc(C2CC2)n3C)C1 (configuration not stated) | -8.812
CN(CCc1ccccc1)C(=O)CN1C(=O)OC[C@@H]1c1ccccc1 | -12.26
CCc1ncc(CN(C)C2CCN(C(C)C)CC2)cn1.O=C(O)CC(O)(CC(=O)O)C(=O)O | 161.6
Cc1cccc(NC(=O)N2CCOCC(CN(C)C)C2)c1C (configuration not stated) | -12.45
CCn1nc2c(cc1=O)CN(CCCOc1ccc(C#N)cc1)CC2 | -4.501
CC(C)C[C@H](N)C(=O)N1CC2(CCNCC2)c2cc(Cl)ccc21.Cl.Cl | 115.3
N#Cc1cc(F)c(NCc2ccc(F)cc2)c(F)c1 | 53.8
c1cncc(OCC2CN(Cc3ccco3)Cc3nccn3C2)c1 (configuration not stated) | -2.745
CCN(C)c1ncnc2c1CCN(CC1CCOC1)CC2.O=C(O)C(F)(F)F (configuration not stated) | -11.17
O=C(CSCC1CC1)N1CCC2(CCCN(C3CCOCC3)C2=O)C1 (configuration not stated) | 90.41
Cc1cccc(-c2noc(CN3CCCC(Cn4cncn4)C3)n2)c1 (configuration not stated) | 6.393
CC1(C)CNC(=O)c2nc(-c3nnc(-c4ccccc4)[nH]3)[nH]c2C1 | 3.309
Cc1ccc(NC2CCN(C(=O)c3cccc(F)c3F)CC2)nn1 | -1.212
CCOCC(=O)NCC1Cn2nnc(-c3cccc(F)c3)c2CO1 (configuration not stated) | -1.189
CCc1nccn1CCC(=O)N1CC[C@H](CO)[C@H](O)C1 | -12.26
COc1cccc(COCC(O)CN2CC(n3cccn3)C2)c1 (configuration not stated) | -10.3
O=C([C@@H]1CCCO1)N1CCn2c(Cn3cccn3)cnc2C1 | 2.282
O=c1c(CN2CCOCC2)coc2ccc(Cl)cc12 | 14.49
CN1CC(C(=O)Nc2ccc(OCC(F)(F)C(F)F)nc2)CC1=O (configuration not stated) | 108
CC(C)(C)c1nnc(CNc2c(F)cccc2-n2cccn2)o1 | -0.1409
COCc1c(C(=O)N2CCCC(N(C)Cc3ccccc3)C2)noc1C (configuration not stated) | 2.95

Structure (SMILES) | Percent Effect [%]
COc1ccc(C(C(=O)O)N(C)CCN2CCOCC2)c(C)c1 (configuration not stated) | 5.185
COCCCN1C(=O)CC[C@H]2CN(Cc3ccc4nonc4c3)CC[C@H]21 | -13.98
Cc1nn(C)c2nc(N(Cc3nccs3)C3CC3)sc12 | 96.11
Cn1cc(S(=O)(=O)N2CCCC2Cn2ccnc2)cn1 (configuration not stated) | -1.128
Cc1cc(NC(=O)NC(C)CO)ccc1OCC(F)(F)F (configuration not stated) | -7.879
Cc1ccc(CCN2CCC(N(C)Cc3noc(C4CC4)n3)C2)cc1 (configuration not stated) | 33.43
COCCN1CCC(CNc2nccc(-c3cnn(C)c3)n2)CC1 | 12.08
Cc1nccn1[C@@H]1CC[C@@H](NC(=O)CCOc2ccccc2)[C@H]1O | 125.1
CC(C)SCC(=O)N1CCc2c(nc(N(C)C)nc2N(C)C)C1 | -6.369
CCC[C@@H]1CN(C(=O)c2c(F)ccc(OC)c2F)C[C@H]1C(=O)O | -8.772
Cn1cc(C2CCCN2CCCc2nc(-c3cccs3)no2)cn1 (configuration not stated) | 7.461
COc1cccc2c1OCC(NC(=O)NCCc1ccccn1)C2 (configuration not stated) | 120.5
CNC(=O)NC(=O)CCN1CCOC(c2ccc(Br)cc2)C1 (configuration not stated) | 0.8414
CCn1c(CN2CCC(O)(C(=O)OC)CC2)nc2c(F)cccc21 | -8.235
O=C(N[C@@H]1CCNC[C@H]1O)c1ccc(-c2ccc(F)cc2)cc1 | 15.94
c1cnn(-c2ccc(CN3CCOC(Cn4cncn4)C3)cc2)c1 (configuration not stated) | -5.555
CS(=O)(=O)N1CCO[C@@H]2CN(C(=O)N3CCOCC3)CC[C@@H]2C1 | 93.86
O=C(CN1C[C@H]2C[C@H](OCc3ccccc3)C[C@H]2C1)N1CCOCC1 | 120.8
O=C(CCn1cc(Cl)cn1)N1CCN(CCOc2ccccc2)CC1 | -6.646
CSc1ccccc1C(=O)N1CCN(C)C2(CCC(=O)N(C)CC2)C1 (configuration not stated) | 119
CC(C)Cc1noc(CN2CCN(C(=O)c3ccco3)CC2)n1 | -2.17
CC(NC(=O)Nc1ccc(OC2CCCC2)cc1)c1nc[nH]n1 (configuration not stated) | 4.793
CC(C)CCC1=NC2(CCN(C(=O)N3CCN(C)CC3)CC2)C(=O)N1 | 15.84

Structure (SMILES) | Percent Effect [%]
CNS(=O)(=O)CCn1cc(-c2ccc(OC)c(OC)c2)nn1 | -29.27
Cc1cccc(O[C@H]2COCCN(C3CCC3)C2)n1 | 0.8237
COCCc1nc(CN2CC(C)(c3ccccc3)CCC2=O)no1 (configuration not stated) | -5.62
Cc1ccc(C(=O)N2CCCC(NC(=O)C(C)C)C2)c(O)c1 (configuration not stated) | 9.198
CN1C2(CCN(Cc3ccc(F)cc3)C2)c2ccccc2S1(=O)=O (configuration not stated) | 8.528
COc1cccc2c1ccn2CCC(=O)NCCCC(=O)O | 22.13
CCOC1COC2(CCN(CC3CCOCC3)CC2)C1.O=C(O)C(F)(F)F (configuration not stated) | 102.9
CS(=O)(=O)NC[C@H]1OC[C@H]2CN(CCc3ccccc3)CC[C@H]21.O=C(O)C(F)(F)F | 87.13
Cc1nc(CN2CCOC(CNc3cccnn3)C2)oc1C (configuration not stated) | 3.025
Cc1ncc(-c2ccccn2)c(CCNC(=O)C2CCCC2)n1 | 121.3
COc1ccc2c(c1)CC(NC(=O)NCc1cccs1)CO2 (configuration not stated) | -5.09
CC(NC(=O)c1cc2n(n1)CCCN(C(C)C)C2)c1cn2ccsc2n1 (configuration not stated) | 13.56
Cc1cc(C(=O)Cn2cnnc2[S+](C)[O-])cc(C)c1F (configuration not stated) | 2.039
CC(C)C[C@H](NC(=O)CNC(=O)OC(C)(C)C)C(=O)OC(C)(C)C | 3.003
CS(=O)(=O)NC1CCCN(C(=O)NCc2ccccc2Cl)C1 (configuration not stated) | 118.4
O=C(c1cnccn1)N1CCc2c(COCC3CC3)cncc2C1 | -0.9982
O=C(NCc1cc[nH]n1)NCC(c1ccco1)N1CCCC1 (configuration not stated) | -4.044
COc1ccccc1CC1CCCN(CC(=O)N2CCOCC2)C1 (configuration not stated) | 1.243
Cc1nc2c(c(N[C@@H](CO)C(N)=O)n1)Cc1ccccc1OC2 | 104.3
O=C(O)C(F)(F)F.c1coc(CN2CCC3(CCOCC3COCC3CC3)CC2)c1 (configuration not stated) | -46.4

Source: ChEMBL document CHEMBL3988442, “University of Dundee, Small-Polar-MMV Screening Library” (2021)
